# Data from publication PMC7862700, “An all-to-all approach to the identification of sequence-specific readers for epigenetic DNA modifications on cytosine”.
# Experiments:
# Test in all cases: DAPPL (digital affinity profiling via proximity ligation, sequencing); 10 mM Tris-HCl pH 7.5, 50 mM NaCl, 1 mM DTT, 4% glycerol, room temperature, 30 min; GST-TFs on glutathione beads, 16-mer random dsDNA library, 0.1% formaldehyde crosslink after washing; high values mean tight binding
# FEV = target: T1, FEV (Homo sapiens, UniProt Q99581 1-238); settings: protein: recombinant; tags: N-terminal GST; dsDNA, one strand shown
# T1 sequence: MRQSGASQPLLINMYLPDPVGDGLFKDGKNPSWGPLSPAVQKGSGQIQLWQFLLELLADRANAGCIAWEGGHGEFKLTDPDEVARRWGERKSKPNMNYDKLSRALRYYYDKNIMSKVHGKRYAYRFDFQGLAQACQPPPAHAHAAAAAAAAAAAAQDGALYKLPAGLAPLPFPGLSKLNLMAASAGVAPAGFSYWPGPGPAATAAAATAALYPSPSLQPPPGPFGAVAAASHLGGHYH
# Outline: (§1)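 Binding signal is each hexamer's read frequency for a factor divided by its frequency in the tag-only sample. The factors were GST-fused human transcription factors from yeast, captured on glutathione beads, DNA-barcoded and pooled with that sample. Pools were incubated with 200 nmole of a random double-stranded 16-mer DNA library in Tris/NaCl/DTT/glycerol buffer at room temperature for 30 min, then washed, crosslinked with 0.1% formaldehyde, proximity-ligated with BsaI/T4 ligase (1 h, 37 °C), PCR-amplified and sequenced on an Illumina NextSeq500.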
# ETV5 = ETV5 (Homo sapiens, UniProt P41161 1-510); settings: protein: recombinant; tags: N-terminal GST; dsDNA, one strand shown
# Outline: as §1
# HSF1 = HSF1 (Homo sapiens, UniProt Q00613 1-529); settings: protein: recombinant; tags: N-terminal GST; chain copies: 3; dsDNA, one strand shown
# Outline: as §1
# SPIC = target: T2, SPIC (Homo sapiens, UniProt Q8N5J4 1-248); settings: protein: recombinant; tags: N-terminal GST; dsDNA, one strand shown
# T2 sequence: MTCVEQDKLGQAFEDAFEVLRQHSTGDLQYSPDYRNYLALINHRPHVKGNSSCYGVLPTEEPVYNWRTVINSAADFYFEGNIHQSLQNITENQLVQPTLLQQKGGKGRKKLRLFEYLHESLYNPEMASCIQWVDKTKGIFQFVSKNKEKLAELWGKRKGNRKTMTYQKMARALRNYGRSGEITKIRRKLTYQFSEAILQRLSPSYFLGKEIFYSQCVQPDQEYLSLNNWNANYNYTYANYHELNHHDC
# Outline: as §1
# ELF4 = ELF4 (Homo sapiens, UniProt Q99607 1-663); settings: protein: recombinant; tags: N-terminal GST; dsDNA, one strand shown
# Outline: as §1
# ELK4 = target: T3, ELK4 (Homo sapiens, UniProt P28324-2 1-405); settings: protein: recombinant; tags: N-terminal GST; dsDNA, one strand shown
# T3 sequence: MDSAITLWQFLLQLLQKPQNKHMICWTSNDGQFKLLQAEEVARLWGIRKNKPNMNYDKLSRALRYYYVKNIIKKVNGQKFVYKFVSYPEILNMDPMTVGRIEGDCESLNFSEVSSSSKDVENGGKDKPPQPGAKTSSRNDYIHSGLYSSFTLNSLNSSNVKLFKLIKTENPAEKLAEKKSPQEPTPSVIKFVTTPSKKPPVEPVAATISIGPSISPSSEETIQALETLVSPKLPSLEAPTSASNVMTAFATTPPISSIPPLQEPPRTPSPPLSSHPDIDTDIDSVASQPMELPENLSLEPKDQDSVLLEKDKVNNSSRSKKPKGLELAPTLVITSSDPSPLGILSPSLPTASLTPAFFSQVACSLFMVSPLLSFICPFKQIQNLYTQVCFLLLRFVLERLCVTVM
# Outline: as §1
# ETV2 = target: T4, ETV2 (Homo sapiens, UniProt O00321 1-342); settings: protein: recombinant; tags: N-terminal GST; dsDNA, one strand shown
# T4 sequence: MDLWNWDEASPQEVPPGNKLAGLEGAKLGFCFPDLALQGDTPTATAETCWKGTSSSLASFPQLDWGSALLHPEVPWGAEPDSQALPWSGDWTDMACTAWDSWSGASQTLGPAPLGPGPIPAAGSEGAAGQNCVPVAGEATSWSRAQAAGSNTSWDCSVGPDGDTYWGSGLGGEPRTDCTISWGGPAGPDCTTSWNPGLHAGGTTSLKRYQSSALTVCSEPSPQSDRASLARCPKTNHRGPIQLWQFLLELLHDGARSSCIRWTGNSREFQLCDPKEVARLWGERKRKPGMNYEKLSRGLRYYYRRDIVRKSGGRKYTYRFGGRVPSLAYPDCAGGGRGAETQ
# Outline: as §1
# ELF3 = target: T5, ELF3 (Homo sapiens, UniProt P78545 1-371); settings: protein: recombinant; tags: N-terminal GST; dsDNA, one strand shown
# T5 sequence: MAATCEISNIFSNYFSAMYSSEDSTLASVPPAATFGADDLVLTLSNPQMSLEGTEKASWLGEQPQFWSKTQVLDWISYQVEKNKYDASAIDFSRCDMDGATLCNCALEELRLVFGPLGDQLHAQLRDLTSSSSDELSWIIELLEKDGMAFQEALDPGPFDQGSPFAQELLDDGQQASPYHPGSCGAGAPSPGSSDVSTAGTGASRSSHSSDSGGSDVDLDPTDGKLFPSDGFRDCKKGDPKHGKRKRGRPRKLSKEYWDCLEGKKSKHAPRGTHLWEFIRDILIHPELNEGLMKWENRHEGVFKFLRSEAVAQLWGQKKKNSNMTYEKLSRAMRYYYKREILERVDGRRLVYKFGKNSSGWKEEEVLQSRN
# Outline: as §1
# CRX = CRX (Homo sapiens, UniProt O43186 1-299); settings: protein: recombinant; tags: N-terminal GST; dsDNA, one strand shown
# Outline: as §1
# ETV1 = ETV1 (Homo sapiens, UniProt P50549 1-477); settings: protein: recombinant; tags: N-terminal GST; dsDNA, one strand shown
# Outline: as §1
# ERF = target: T6, ERF (Homo sapiens, UniProt P50548 1-548); settings: protein: recombinant; tags: N-terminal GST; dsDNA, one strand shown
# T6 sequence: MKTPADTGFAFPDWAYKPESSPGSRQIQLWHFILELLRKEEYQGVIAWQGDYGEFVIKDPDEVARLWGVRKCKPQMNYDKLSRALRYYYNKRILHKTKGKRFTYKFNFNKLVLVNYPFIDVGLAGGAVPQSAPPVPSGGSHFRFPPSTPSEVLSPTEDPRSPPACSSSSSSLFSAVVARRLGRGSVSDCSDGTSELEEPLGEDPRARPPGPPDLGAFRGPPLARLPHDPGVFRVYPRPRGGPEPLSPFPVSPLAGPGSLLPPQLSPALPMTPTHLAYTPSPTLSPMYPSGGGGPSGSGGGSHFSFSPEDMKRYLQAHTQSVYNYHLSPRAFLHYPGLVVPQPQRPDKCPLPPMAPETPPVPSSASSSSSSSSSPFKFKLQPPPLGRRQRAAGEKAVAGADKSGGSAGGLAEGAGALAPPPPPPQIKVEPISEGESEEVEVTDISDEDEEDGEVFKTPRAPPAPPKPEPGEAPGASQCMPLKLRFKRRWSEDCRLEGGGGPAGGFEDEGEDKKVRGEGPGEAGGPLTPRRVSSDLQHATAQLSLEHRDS
# Outline: as §1
# ETV3L = target: T7, ETV3L (Homo sapiens, UniProt Q6ZN32 1-361); settings: protein: recombinant; tags: N-terminal GST; dsDNA, one strand shown
# T7 sequence: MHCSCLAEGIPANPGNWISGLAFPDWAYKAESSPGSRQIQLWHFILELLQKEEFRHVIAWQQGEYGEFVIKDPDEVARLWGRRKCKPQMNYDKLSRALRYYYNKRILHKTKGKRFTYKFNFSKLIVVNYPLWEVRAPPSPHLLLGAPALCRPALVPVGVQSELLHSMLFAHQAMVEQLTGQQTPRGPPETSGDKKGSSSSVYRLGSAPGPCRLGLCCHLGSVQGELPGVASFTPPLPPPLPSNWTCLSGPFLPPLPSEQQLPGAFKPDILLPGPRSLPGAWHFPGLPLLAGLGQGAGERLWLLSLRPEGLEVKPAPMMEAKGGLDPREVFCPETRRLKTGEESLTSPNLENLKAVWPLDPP
# Outline: as §1
# ETS2 = target: T8, ETS2 (Homo sapiens, UniProt P15036 1-469); settings: protein: recombinant; tags: N-terminal GST; dsDNA, one strand shown
# T8 sequence: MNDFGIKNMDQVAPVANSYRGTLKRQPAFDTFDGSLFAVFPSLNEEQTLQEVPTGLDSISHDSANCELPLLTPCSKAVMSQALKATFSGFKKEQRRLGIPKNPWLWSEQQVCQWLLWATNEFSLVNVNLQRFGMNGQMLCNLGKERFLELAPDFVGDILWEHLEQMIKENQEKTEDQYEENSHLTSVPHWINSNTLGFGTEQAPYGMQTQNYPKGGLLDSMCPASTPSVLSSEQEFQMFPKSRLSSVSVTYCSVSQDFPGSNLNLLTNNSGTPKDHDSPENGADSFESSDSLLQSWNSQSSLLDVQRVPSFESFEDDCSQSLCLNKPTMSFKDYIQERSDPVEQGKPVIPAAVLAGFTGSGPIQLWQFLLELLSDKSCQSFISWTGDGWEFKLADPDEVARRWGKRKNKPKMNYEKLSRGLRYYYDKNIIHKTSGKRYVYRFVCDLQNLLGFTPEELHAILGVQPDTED
# Outline: as §1
# SPDEF = target: T9, SPDEF (Homo sapiens, UniProt O95238 1-335); settings: protein: recombinant; tags: N-terminal GST; dsDNA, one strand shown
# T9 sequence: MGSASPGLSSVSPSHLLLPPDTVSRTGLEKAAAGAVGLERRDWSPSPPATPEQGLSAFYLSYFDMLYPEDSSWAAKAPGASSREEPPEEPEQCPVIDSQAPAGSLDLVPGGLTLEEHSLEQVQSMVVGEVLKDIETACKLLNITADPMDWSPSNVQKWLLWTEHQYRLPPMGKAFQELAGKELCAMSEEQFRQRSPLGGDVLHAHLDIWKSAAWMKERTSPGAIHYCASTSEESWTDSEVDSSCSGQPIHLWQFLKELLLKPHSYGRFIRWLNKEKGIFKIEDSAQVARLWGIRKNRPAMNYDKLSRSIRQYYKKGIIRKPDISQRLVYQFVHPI
# Outline: as §1
# ETV7 = target: T10, ETV7 (Homo sapiens, UniProt Q9Y603 1-341); settings: protein: recombinant; tags: N-terminal GST; dsDNA, one strand shown
# T10 sequence: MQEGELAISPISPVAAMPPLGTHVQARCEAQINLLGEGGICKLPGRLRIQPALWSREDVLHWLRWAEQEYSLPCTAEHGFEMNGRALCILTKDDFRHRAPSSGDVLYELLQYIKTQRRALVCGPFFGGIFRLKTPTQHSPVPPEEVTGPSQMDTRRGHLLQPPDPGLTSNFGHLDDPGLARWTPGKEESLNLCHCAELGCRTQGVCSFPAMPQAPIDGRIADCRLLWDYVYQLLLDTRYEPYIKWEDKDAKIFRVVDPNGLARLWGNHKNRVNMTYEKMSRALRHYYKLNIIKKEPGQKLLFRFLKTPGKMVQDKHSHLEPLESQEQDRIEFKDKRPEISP
# Outline: as §1
# ELF5 = target: T11, ELF5 (Homo sapiens, UniProt Q9UKW6-2 1-255); settings: protein: recombinant; tags: N-terminal GST; dsDNA, one strand shown
# T11 sequence: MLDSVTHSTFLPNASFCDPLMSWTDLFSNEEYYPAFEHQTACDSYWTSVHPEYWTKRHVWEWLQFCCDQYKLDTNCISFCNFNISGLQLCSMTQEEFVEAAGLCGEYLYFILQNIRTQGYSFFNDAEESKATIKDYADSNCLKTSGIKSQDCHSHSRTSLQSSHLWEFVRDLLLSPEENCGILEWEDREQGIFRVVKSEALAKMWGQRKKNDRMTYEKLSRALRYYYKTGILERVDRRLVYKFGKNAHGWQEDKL
# Outline: as §1
# ETV3 = target: T12, ETV3 (Homo sapiens, UniProt P41162-2 1-143); settings: protein: recombinant; tags: N-terminal GST; dsDNA, one strand shown
# T12 sequence: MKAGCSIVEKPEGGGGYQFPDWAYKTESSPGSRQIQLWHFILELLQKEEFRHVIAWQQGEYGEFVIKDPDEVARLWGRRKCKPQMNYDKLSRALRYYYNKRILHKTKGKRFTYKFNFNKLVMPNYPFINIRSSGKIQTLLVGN
# Outline: as §1
# ETV6 = ETV6 (Homo sapiens, UniProt P41212 1-452); settings: protein: recombinant; tags: N-terminal GST; dsDNA, one strand shown
# Outline: as §1
# ELF4, sequence (Q99607 whole entry): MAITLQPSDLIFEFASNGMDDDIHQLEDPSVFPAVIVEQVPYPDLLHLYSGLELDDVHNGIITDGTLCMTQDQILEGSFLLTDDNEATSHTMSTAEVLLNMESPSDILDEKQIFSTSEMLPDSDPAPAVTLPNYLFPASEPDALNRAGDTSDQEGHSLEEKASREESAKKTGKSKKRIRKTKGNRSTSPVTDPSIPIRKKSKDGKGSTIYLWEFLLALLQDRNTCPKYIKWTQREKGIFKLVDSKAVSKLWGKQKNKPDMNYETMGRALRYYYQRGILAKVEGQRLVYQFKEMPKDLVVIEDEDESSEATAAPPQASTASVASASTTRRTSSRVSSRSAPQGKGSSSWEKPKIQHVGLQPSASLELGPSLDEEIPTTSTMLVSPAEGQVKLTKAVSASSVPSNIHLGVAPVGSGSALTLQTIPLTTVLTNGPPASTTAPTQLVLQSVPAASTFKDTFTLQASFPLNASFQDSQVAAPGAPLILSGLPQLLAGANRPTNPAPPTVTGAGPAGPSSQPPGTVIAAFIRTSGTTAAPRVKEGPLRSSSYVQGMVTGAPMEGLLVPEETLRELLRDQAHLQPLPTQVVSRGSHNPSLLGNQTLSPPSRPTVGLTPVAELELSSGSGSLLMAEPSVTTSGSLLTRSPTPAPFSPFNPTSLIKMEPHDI
# HSF1, sequence (Q00613 whole entry): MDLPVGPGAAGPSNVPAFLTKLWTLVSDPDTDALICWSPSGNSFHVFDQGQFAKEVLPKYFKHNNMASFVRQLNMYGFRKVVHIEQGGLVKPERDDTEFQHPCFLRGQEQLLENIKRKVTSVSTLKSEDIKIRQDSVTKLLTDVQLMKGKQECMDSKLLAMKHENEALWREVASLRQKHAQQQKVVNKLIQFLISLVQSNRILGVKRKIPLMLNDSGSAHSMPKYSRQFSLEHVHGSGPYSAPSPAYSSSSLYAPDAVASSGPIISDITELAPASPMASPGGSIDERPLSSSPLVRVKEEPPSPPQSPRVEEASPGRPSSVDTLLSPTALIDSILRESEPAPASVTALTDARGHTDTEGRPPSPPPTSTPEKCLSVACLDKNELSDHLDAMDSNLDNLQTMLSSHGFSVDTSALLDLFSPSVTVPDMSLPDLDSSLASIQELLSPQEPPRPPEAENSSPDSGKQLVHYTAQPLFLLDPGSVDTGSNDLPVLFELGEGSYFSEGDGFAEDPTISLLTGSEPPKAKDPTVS
# ETV6, sequence (P41212 whole entry): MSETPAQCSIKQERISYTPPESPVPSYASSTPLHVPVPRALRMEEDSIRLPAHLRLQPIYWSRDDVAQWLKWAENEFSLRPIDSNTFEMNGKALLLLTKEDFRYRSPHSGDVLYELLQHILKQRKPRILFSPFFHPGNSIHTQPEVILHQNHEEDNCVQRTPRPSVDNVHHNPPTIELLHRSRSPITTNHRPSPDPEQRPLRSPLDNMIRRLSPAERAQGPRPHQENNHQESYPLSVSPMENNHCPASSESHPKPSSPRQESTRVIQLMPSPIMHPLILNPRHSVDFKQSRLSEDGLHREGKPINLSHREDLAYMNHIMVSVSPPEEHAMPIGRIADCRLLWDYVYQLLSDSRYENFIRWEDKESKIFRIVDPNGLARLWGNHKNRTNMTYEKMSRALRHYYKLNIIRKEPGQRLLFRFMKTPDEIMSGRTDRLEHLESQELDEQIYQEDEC
# ETV5, sequence (P41161 whole entry): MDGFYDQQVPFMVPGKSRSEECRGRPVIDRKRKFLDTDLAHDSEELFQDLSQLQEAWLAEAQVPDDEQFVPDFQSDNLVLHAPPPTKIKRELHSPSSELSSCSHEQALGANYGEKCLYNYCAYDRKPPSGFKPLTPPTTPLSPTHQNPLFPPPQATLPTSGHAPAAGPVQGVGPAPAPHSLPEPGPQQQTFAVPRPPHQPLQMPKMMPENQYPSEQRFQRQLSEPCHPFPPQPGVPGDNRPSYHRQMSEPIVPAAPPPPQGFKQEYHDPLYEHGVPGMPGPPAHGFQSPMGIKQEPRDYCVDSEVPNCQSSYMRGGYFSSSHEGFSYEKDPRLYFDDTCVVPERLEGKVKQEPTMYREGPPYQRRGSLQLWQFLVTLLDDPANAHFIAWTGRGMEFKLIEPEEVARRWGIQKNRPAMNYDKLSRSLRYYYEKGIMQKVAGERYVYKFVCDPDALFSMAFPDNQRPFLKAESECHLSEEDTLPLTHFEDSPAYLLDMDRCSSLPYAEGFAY
# ETV1, sequence (P50549 whole entry): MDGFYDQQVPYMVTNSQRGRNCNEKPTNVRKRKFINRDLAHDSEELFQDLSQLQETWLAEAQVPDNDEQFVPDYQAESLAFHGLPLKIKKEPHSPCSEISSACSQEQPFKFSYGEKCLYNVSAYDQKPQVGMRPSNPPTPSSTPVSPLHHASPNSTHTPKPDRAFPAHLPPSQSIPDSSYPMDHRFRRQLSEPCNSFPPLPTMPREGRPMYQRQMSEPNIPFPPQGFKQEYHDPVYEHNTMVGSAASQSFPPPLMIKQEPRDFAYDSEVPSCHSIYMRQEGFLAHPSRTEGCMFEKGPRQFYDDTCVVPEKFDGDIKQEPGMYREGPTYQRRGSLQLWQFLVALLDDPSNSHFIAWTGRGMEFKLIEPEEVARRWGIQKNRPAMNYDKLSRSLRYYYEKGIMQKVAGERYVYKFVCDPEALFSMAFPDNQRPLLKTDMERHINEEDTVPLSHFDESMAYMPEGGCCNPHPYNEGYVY
# CRX, sequence (O43186 whole entry): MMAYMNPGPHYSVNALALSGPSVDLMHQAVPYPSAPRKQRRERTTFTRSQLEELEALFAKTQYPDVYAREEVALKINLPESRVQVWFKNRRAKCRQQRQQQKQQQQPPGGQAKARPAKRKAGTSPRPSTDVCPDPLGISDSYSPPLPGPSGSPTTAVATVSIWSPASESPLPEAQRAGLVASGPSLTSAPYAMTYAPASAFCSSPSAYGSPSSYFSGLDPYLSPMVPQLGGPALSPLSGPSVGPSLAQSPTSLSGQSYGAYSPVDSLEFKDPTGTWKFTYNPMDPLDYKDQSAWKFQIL
sequence,measurement,setting,value
TTCATC,binding signal,FEV,"1.21 fold enrichment (6-mer frequency, TF over GST control)"
same,binding signal,ETV5,"1.28 fold enrichment (6-mer frequency, TF over GST control)"
same,binding signal,HSF1,"1.29 fold enrichment (6-mer frequency, TF over GST control)"
same,binding signal,SPIC,"1.28 fold enrichment (6-mer frequency, TF over GST control)"
same,binding signal,ELF4,"1.27 fold enrichment (6-mer frequency, TF over GST control)"
same,binding signal,ELK4,"1.27 fold enrichment (6-mer frequency, TF over GST control)"
same,binding signal,ETV2,"1.25 fold enrichment (6-mer frequency, TF over GST control)"
same,binding signal,ELF3,"1.3 fold enrichment (6-mer frequency, TF over GST control)"
same,binding signal,CRX,"1.28 fold enrichment (6-mer frequency, TF over GST control)"
same,binding signal,ETV1,"1.25 fold enrichment (6-mer frequency, TF over GST control)"
same,binding signal,ERF,"1.21 fold enrichment (6-mer frequency, TF over GST control)"
same,binding signal,ETV3L,"1.24 fold enrichment (6-mer frequency, TF over GST control)"
same,binding signal,ETS2,"1.17 fold enrichment (6-mer frequency, TF over GST control)"
same,binding signal,SPDEF,"1.36 fold enrichment (6-mer frequency, TF over GST control)"
same,binding signal,ETV7,"1.25 fold enrichment (6-mer frequency, TF over GST control)"
same,binding signal,ELF5,"1.23 fold enrichment (6-mer frequency, TF over GST control)"
same,binding signal,ETV3,"1.26 fold enrichment (6-mer frequency, TF over GST control)"
same,binding signal,ETV6,"1.23 fold enrichment (6-mer frequency, TF over GST control)"
